Measured values published in article PMC5540273 (PLoS ONE, 2017).
Where “and” joins values, the source holds several entries; their conditions need not be identical. Equal values may be shown once. Read-outs that look alike come from different tables or passages of the source.

Key:
[1] = test system: T1, TRKC; conditions: concentration: 1 μM, replicates: in singlicate, n = 1
T1 construct: gene NTRK3

[2] = test system: TRPM6; conditions: concentration: 1 μM, replicates: in singlicate, n = 1
[3] = test system: TSSK1B; conditions: concentration: 1 μM, replicates: in singlicate; n = 1
[4] = test system: TSSK3; conditions: concentration: 1 μM, replicates: in singlicate, n = 1
[5] = test system: TTK; conditions: concentration: 1 μM, replicates: in singlicate, n = 1
[6] = test system: TXK; conditions: concentration: 1 μM, replicates: in singlicate; n = 1
[7] = test system: TYK2(JH1domain-catalytic); conditions: concentration: 1 μM, replicates: in singlicate, n = 1
[8] = test system: TYK2(JH2domain-pseudokinase); conditions: concentration: 1 μM, replicates: in singlicate, n = 1
[9] = test system: TYRO3; conditions: concentration: 1 μM, replicates: in singlicate; n = 1
[10] = test system: ULK1; conditions: concentration: 1 μM, replicates: in singlicate, n = 1
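Further: KINOMEscan kinase panel screen.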

| SMILES | %Inh [1] | %Inh [2] | %Inh [3] | %Inh [4] | %Inh [5] | %Inh [6] | %Inh [7] | %Inh [8] | %Inh [9] | %Inh [10] | %Inh ([1]; 1 µM) | %Inh ([2]; 1 µM) | %Inh ([4]; 1 µM) | %Inh ([5]; 1 µM) | %Inh ([7]; 1 µM) | %Inh ([8]; 1 µM) | %Inh ([10]; 1 µM) |
| --- | --- | --- | --- | --- | --- | --- | --- | --- | --- | --- | --- | --- | --- | --- | --- | --- | --- |
| COc1ccc(Nc2nccc(N3CCC(NC(=O)c4cccc(NC(C)=O)c4)C3)n2)cc1 (stereo not shown) [GSK1379732] | 43% | 0% | 14% | 11% | 8% | 5% | 36% | 30% | 0% | 0% | – | – | – | – | – | – | – |
| Clc1ccc(-c2cc(-c3c[nH]nc3-c3ccccn3)ccn2)cc1 [GW681251] | 100% | 0% | 13% | 16% | 17% | 0% | 3% | 0% | 0% | 0% | – | – | – | – | – | – | – |
| Cl.O=S(=O)(c1cccc(F)c1)c1ccc(Nc2ncnc3cc(Br)sc23)cc1Cl [GSK306886] | 0% | 28% | 0% | 10% | 17% | 15% | 4% | 0% | 0% | 0% | – | – | – | – | – | – | – |
| COc1ccc(-c2nc3n(c2-c2ccncc2)CCC3)cc1 [SKF-104493] | – | – | 0% | – | – | 0% | – | – | 0% | – | 25% and 5% | 0% and 3% | 21% and 8% | 30% and 0% | 7% and 0% | 9% and 1% | 7% and 0% |
| Nc1nc(-c2cccnc2)c(-c2ccnc3ccccc23)s1 [GW684083] | 25% | 14% | 0% | 9% | 0% | 0% | 41% | 62% | 0% | 5% | – | – | – | – | – | – | – |
| O=C(Nc1ccccc1F)NC1CCN(c2ccnc(Nc3ccc(F)cc3)n2)C1 (stereo not shown) [GSK1379722] | 22% | 0% | 12% | 31% | 7% | 16% | 23% | 20% | 0% | 0% | – | – | – | – | – | – | – |
| O=C(CCO)NCCn1ccc2ncnc(Nc3ccc(Oc4cccc(C(F)(F)F)c4)c(Cl)c3)c21 | 0% | 0% | 0% | 2% | 0% | 0% | 0% | 0% | 0% | 0% | – | – | – | – | – | – | – |
| Nc1nc(-c2ccc3c(N)n[nH]c3c2)cc(N2CCC[C@@H](C(=O)Nc3ccccc3)C2)n1.O=C(O)C(F)(F)F.O=C(O)C(F)(F)F [GSK2288359] | 0% | 34% | 0% | 24% | 0% | 8% | 18% | 1% | 0% | 9% | – | – | – | – | – | – | – |
| CCC(CC)(CC)n1cnc2c(N)ncnc21 [SKF-97620] | 37% | 58% | 0% | 3% | 0% | 0% | 21% | 41% | 12% | 31% | – | – | – | – | – | – | – |
| N#Cc1ccc(Oc2ccc(Nc3ncnc4cc[nH]c34)cc2Cl)cc1 | 21% | 0% | 0% | 0% | 16% | 2% | 12% | 11% | 0% | 14% | – | – | – | – | – | – | – |
| CC(=O)Nc1n[nH]c2ncc(-c3ccccc3)cc12 [SB-548492] | 51% | 0% | 0% | 0% | 43% | 9% | 12% | 81% | 0% | 3% | – | – | – | – | – | – | – |
| COc1cc2ncnc(Nc3ccc(OCc4ccccc4Br)c(Cl)c3)c2cc1OC.Cl [GI261590] | 33% | 19% | 14% | 12% | 0% | 12% | 34% | 47% | 15% | 0% | – | – | – | – | – | – | – |
| Cc1ccc(O)cc1Nc1cc(C(F)(F)F)nc2ccc(-c3ccncc3)cc12 [GW630823] | 0% | 0% | 0% | 0% | 3% | 10% | 0% | 0% | 36% | 0% | – | – | – | – | – | – | – |
| FC(F)(F)c1ccc(-c2nn3ncccc3c2-c2ccnc(Nc3cccc(C(F)(F)F)c3)n2)cc1 [GW828205] | 0% | 0% | 0% | 0% | 0% | 3% | 0% | 0% | 0% | 0% | – | – | – | – | – | – | – |
| Clc1cccc(-c2nc(Nc3ccncc3)c3ccccc3n2)c1 [GW873004] | 0% | 0% | 19% | 0% | 0% | 1% | 0% | 13% | 58% | 0% | – | – | – | – | – | – | – |
| O=C(Nc1ccccc1)Nc1ccc(Oc2ccc3nccn3n2)cc1 | 0% | 0% | 1% | 0% | 0% | 12% | 0% | 0% | 19% | 0% | – | – | – | – | – | – | – |
| Fc1cccc(COc2ccc(Nc3ncnc4cc[nH]c34)cc2Cl)c1 | 0% | 0% | 0% | 0% | 4% | 0% | 19% | 28% | 19% | 24% | – | – | – | – | – | – | – |

| SMILES | %Inh [1] | %Inh [2] | %Inh [3] | %Inh [4] | %Inh [5] | %Inh [6] | %Inh [7] | %Inh [8] | %Inh [9] | %Inh [10] | %Inh ([1]; 1 µM) | %Inh ([2]; 1 µM) | %Inh ([4]; 1 µM) | %Inh ([5]; 1 µM) | %Inh ([7]; 1 µM) | %Inh ([8]; 1 µM) | %Inh ([10]; 1 µM) |
| --- | --- | --- | --- | --- | --- | --- | --- | --- | --- | --- | --- | --- | --- | --- | --- | --- | --- |
| Nc1nccc2scc(-c3ccc4c(c3)CCN4C(=O)Cc3cc(F)ccc3F)c12 [GSK2587663] | 40% | 5% | 5% | 15% | 2% | 5% | 18% | 11% | 0% | 6% | – | – | – | – | – | – | – |
| CCc1nc(-c2cccc(N(C)S(=O)(=O)c3ccccc3)c2)c(-c2ccnc(Nc3ccc(N4CCN(C(C)=O)CC4)nc3)n2)s1 [GSK1645895] | 0% | 56% | 0% | 15% | 9% | 15% | 0% | 14% | 0% | 4% | – | – | – | – | – | – | – |
| Cc1cccc(-c2nc(Nc3ccc4[nH]nnc4c3)c3ccccc3n2)n1 [GW867587] | 0% | 0% | 0% | 0% | 0% | 0% | 0% | 42% | 0% | 0% | – | – | – | – | – | – | – |
| Nc1nc(-c2ccccn2)c(-c2ccnc3ccccc23)s1 [GW548057] | 45% | 0% | 0% | 9% | 2% | 0% | 24% | 29% | 0% | 0% | – | – | – | – | – | – | – |
| CCn1c(-c2ccncc2)nc2cnccc21 [SB-735216] | 36% | 22% | 8% | 0% | 0% | 21% | 0% | 0% | 26% | 17% | – | – | – | – | – | – | – |
| COc1ccc(NC(=O)c2ccc(-c3cc(-c4nnc(C)o4)ccc3C)cc2)cc1 [GW595885] | 20% | 0% | 12% | 44% | 11% | 0% | 12% | 22% | 3% | 6% | – | – | – | – | – | – | – |
| COc1ccc(NC(=O)Nc2ccc(C)c(-c3ccc(C(=O)Nc4ccncc4)cc3)c2)cc1 [GSK1398475] | 0% | 0% | 10% | 0% | 0% | 0% | 0% | 5% | 0% | 0% | – | – | – | – | – | – | – |
| c1ccc(-c2ccc3c(-c4ccnc(Nc5ccc6c(c5)OCCO6)n4)cnn3n2)cc1 [GW818941] | 0% | 25% | 32% | 18% | 36% | 13% | 8% | 5% | 0% | 15% | – | – | – | – | – | – | – |
| Cl.Cn1ccc(-c2cccc(Nc3ccnc4cc(-c5nccs5)ccc34)c2)n1 [GW525701] | 43% | 0% | 3% | 6% | 0% | 14% | 30% | 49% | 0% | 0% | – | – | – | – | – | – | – |
| Cl.Fc1ccccc1COc1ccc(Nc2ncnc3ccc(-c4nnc(C(F)(F)F)o4)cc23)cc1Cl [GW424170] | 5% | 0% | 0% | 6% | 0% | 18% | 11% | 12% | 0% | 0% | – | – | – | – | – | – | – |
| CNc1nccc(-c2c(-c3ccc(F)cc3)ncn2CCCN2CCOCC2)n1 [SB-222516] | 38% | 0% | 12% | 12% | 0% | 9% | 18% | 16% | 17% | 13% | – | – | – | – | – | – | – |
| CN1CCC(n2cnc(-c3ccc(F)cc3)c2-c2ccnc(NC3CCNCC3)n2)CC1 [SB-229482] | 9% | 0% | 0% | 43% | 0% | 0% | 25% | 34% | 0% | 0% | – | – | – | – | – | – | – |
| COc1ccc(Nc2nccc(N3CCC(NC(=O)Nc4ccc5c(c4)OCO5)C3)n2)cc1 (stereo not shown) [GSK1379745] | 51% | 0% | 0% | 31% | 0% | 3% | 45% | 15% | 0% | 9% | – | – | – | – | – | – | – |
| C[C@H]1CC[C@@H](C(=O)Nc2ccccc2)CN1c1cc(-c2ccc3c(N)n[nH]c3c2)nc(N)n1 [GSK2283293] | 11% | 8% | 9% | 12% | 20% | 0% | 0% | 27% | 0% | 0% | – | – | – | – | – | – | – |
| Cl.c1ccc(Cn2ncc3cc(Nc4ncnc5ccccc45)ccc32)cc1 [GW273749] | 0% | 37% | 0% | 11% | 18% | 11% | 0% | 12% | 0% | 19% | – | – | – | – | – | – | – |
| COC(=O)c1cccc(NC(=O)NCCNc2ccnc(Nc3ccc(F)cc3)n2)c1 [GSK1379883] | 12% | 0% | 0% | 23% | 0% | 0% | 11% | 20% | 0% | 0% | – | – | – | – | – | – | – |
| Cl.c1ccc(Cn2ccc3cc(Nc4ncnc5ccccc45)ccc32)cc1 [GW275568] | 0% | 32% | 0% | 13% | 9% | 14% | 0% | 0% | 0% | 1% | – | – | – | – | – | – | – |
